# Inconclusive results are not listed. Calls of active or inactive are those of the source. How the source made its calls: active means hit-call score of the fitted dose curve at least 0.9, where 1 is the maximum; inconclusive means response in the unintended direction; inactive means score below 0.9.
# Columns and labels:
# [1] = TOX21_p53_BLA_p2_viability: Viability Assessment in the Tox21 HCT-116 p53 Agonism Beta-lactamase Assay, Phase 2 (AID 2283591);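 further: compound exposure lasted 16 h at 37 °C; actives lower the ATP signal meaning cytotoxicity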
# Method in brief: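 Cytotoxicity readout: CellTiter-Glo ATP luminescence, 30 min at room temperature, after the beta-lactamase read. Cells were HCT116 exposed 16 h at 37C to compounds pin-transferred at 217-fold dilution from DMSO stocks.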
# [2] = target: Cellular tumor antigen p53 (Homo sapiens) (UniProt P04637); experiment: TOX21_p53_BLA_p2_ratio: Tox21 HCT-116 p53 Agonism Beta-lactamase Assay, Ratio, Phase 2 (AID 2283592)
# Sequence of Cellular tumor antigen p53 (Homo sapiens) (P04637 whole entry, looked up): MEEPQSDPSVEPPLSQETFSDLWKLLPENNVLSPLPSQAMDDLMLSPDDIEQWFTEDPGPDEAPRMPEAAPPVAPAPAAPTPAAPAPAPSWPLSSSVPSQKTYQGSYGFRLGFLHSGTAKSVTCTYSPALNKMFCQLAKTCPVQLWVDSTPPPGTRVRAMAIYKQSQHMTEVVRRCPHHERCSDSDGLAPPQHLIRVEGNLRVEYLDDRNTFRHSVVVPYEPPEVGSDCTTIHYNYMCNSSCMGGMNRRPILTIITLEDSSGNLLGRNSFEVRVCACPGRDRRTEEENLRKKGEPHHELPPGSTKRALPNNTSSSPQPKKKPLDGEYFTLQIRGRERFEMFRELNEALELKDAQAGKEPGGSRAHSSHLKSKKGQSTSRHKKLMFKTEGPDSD
# Method in brief: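 HCT-116 cells with p53-responsive beta-lactamase reporter, 4000 cells/well, preincubated 5 h, then compound in DMSO (217-fold dilution) for 16 h at 37C. CCF4-AM substrate 2 h at room temperature; 460/530 nm emission ratio fitted upward versus DMSO.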
# [3] = target: Cellular tumor antigen p53 (Homo sapiens) (UniProt P04637); experiment: TOX21_p53_BLA_p3_ratio: Tox21 HCT-116 p53 Agonism Beta-lactamase Assay, Ratio, Phase 3 (AID 2283596)
# Method in brief: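 HCT116 p53-bla cells (4000/well) given compound in DMSO (217-fold dilution) after 5 h, incubated 16 h at 37C. CCF4-AM substrate 2 h at room temperature; 460/530 nm emission ratio, gain fitted against DMSO.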
# [4] = target: Cellular tumor antigen p53 (Homo sapiens) (UniProt P04637); experiment: TOX21_p53_BLA_p5_ratio: Tox21 HCT-116 p53 Agonism Beta-lactamase Assay, Ratio, Phase 5 (AID 2283599)
# Method in brief: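 Beta-lactamase reporter ratio (blue 460 nm over green 530 nm, 405 nm excitation) after 2 h CCF4-AM loading, in HCT-116 cells exposed 16 h at 37 C to compounds pinned at 217-fold dilution. Increases relative to DMSO baseline scored.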
# [5] = TOX21_p53_BLA_p5_viability: Viability Assessment in the Tox21 HCT-116 p53 Agonism Beta-lactamase Assay, Phase 5 (AID 2283600)
# Method in brief: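 HCT-116 p53 beta-lactamase reporter cells, 4000/well, were exposed to compound (pin transfer, 217-fold dilution) for 16 hours at 37C. Cellular ATP was read by CellTiter-Glo luminescence after 30 min at room temperature.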
# [6] = target: Cellular tumor antigen p53 (Homo sapiens) (UniProt P04637); experiment: TOX21_p53_BLA_p4_ratio: Tox21 HCT-116 p53 Agonism Beta-lactamase Assay, Ratio, Phase 4 (AID 2283601)
# Method in brief: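 Signal is the blue/green (460nm/530nm) ratio of cleaved versus uncleaved CCF4-AM substrate, read after 2 h substrate loading. Cells were HCT116 carrying the p53-responsive beta-lactamase reporter, dosed 16 h at 37C, 5% CO2; CellTiter-Glo measured in parallel.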
Compound,outcome [1],outcome [2],outcome [3],outcome [4],outcome [5],outcome [6],AC50 [6]
CN(C)CCn1nnnc1SCC1=C(C(=O)O)N2C(=O)[C@@H](NC(=O)Cc3csc(N)n3)[C@H]2SC1,inactive,inactive,inactive,inactive,inactive,inactive,–
O=C(O)c1cc(O)c2c(c1)[C@H]([C@H]1c3cc(C(=O)O)cc(O)c3C(=O)c3c(O[C@@H]4O[C@H](CO)[C@@H](O)[C@H](O)[C@H]4O)cccc31)c1cccc(O[C@@H]3O[C@H](CO)[C@@H](O)[C@H](O)[C@H]3O)c1C2=O,inactive,inactive,inactive,inactive,inactive,inactive,–
CC(C)[C@@H](N)C(=O)O,inactive,inactive,inactive,inactive,inactive,inactive,–
CCCn1cnc2c1c(=O)n(CCCCC(C)=O)c(=O)n2C,inactive,inactive,inactive,inactive,inactive,–,–
N.N.O=C([O-])C1(C(=O)[O-])CCC1.[Pt+4],inactive,inactive,inactive,inactive,inactive,–,–
COc1cc(NS(=O)(=O)c2ccc(N)cc2)ncn1,inactive,inactive,inactive,inactive,inactive,inactive,–
O=C(O)CNC(=O)c1ccc([N+](=O)[O-])cc1,inactive,inactive,inactive,inactive,inactive,inactive,–
CNC(=O)OCc1cccc(COC(=O)NC)n1,inactive,inactive,inactive,inactive,inactive,–,–
CC=CC(=O)CC,inactive,inactive,inactive,inactive,inactive,–,–
O=[N+]([O-])c1ccccc1Nc1ccccc1,inactive,inactive,inactive,inactive,inactive,inactive,–
C=CCn1cc[n+](C)c1,inactive,inactive,inactive,inactive,inactive,inactive,–
CCCCCCCCCCCCCCCC(=O)NCCO,inactive,inactive,inactive,inactive,inactive,inactive,–
CCOC(=O)COc1ccc2c(C)c(CCN(CC)CC)c(=O)oc2c1,inactive,inactive,inactive,inactive,inactive,inactive,–
H-RKDVY-OH,inactive,inactive,inactive,inactive,inactive,–,–
NCCO/C=C/[C@H](N)C(=O)O,inactive,inactive,inactive,inactive,inactive,inactive,–
C=C(C)C1CC=C(C)C(O)C1 (centres undefined),inactive,inactive,inactive,inactive,inactive,inactive,–
CC(C(=O)O)c1ccc2c(c1)[nH]c1ccc(Cl)cc12 (centres undefined),inactive,inactive,inactive,inactive,inactive,inactive,–
Cc1cc(=O)oc2cc(O)cc(O)c12,inactive,inactive,inactive,inactive,inactive,–,41.7 µM (active)
CC1CCC(NC(=O)N(CCCl)N=O)CC1 (centres undefined),inactive,inactive,inactive,inactive,inactive,inactive,–
